The structures appear in SMILES notation. Unmarked numbers belong to inactive results. Results filed as inconclusive are left out. Calls of active or inactive are those of the source. Unless noted, calls come from the whole dose curve; as a rule, active = well fitted curve in the direction sought with a large enough effect; inconclusive = small, poorly fitted or top-dose-only effect, or another doubt; inactive = no such curve, though single readings can be large; an effect the other way counts as inactive or inconclusive.

Assay [1] in a line: qHTS assay for measurement of the activity of small molecule inhibitors on Zika virus induced Caspase-3 activity in human astrocytoma cells (AID 1224859).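 Note: plate controls were ZIKV-infected untreated cells for no effect and uninfected cells for full effect.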 A digest of the protocol:
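In SNB-19 cells plated at 250 cells/well and grown 16-20 h, compounds were applied 1 h before ZIKV (2 FFU/cell). Six hours later caspase-3/7 luminescence was recorded.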

Assay [2] in a line: qHTS assay to identify small molecule inhibitors of chordoma cells - UCH-1 (AID 1259355). Note: nearly all actives have a fitted effect of over 55% in size. Note: potency is the fitted concentration of half-maximal effect; series mostly up to about 46 µM. A digest of the protocol:
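Luminescent ATP read-out (CellTiter-Glo, 30min at room temperature) measured viability of UCH-1 cells exposed for 48hr to test drugs at 15 concentrations, co-dosed with a five-agent combination of auranofin, camptothecin, doxorubicin, rubitecan and topotecan.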
For orientation: qHTS replaces the single test concentration by a dilution series.

A short description of assay [3]: qHTS assay to identify small molecule inhibitors of chordoma cells - UCH-2 (AID 1259356). Note: potency is the fitted concentration of half-maximal effect.
Assay [4] in a line: P-glycoprotein substrates identified in KB-8-5-11 adenocarcinoma cell line, qHTS therapeutic library screen (AID 1346987). Note: nearly all actives have a fitted effect of over 65% in size. Note: potency is the fitted concentration of half-maximal effect. In short, it runs like this:
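Steps: plate 500 KB-8-5-11 cells/well in DMEM + 10% FCS (colchicine removed); pin compounds in dose-response; incubate 72 h, 37 degree C, 5% CO2; add CellTiter-Glo, 5 min; read luminescence.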

Assay [5] addresses Atrial natriuretic peptide receptor 1 (Homo sapiens) (UniProt P16066). The assay can be described thus: Natriuretic polypeptide receptor (hNpr1) antagonism - Pilot screen (AID 1347049; calls by dose curve;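 note: agonist-evoked cGMP luminescence read 20 min after hNppA addition; series mostly up to about 58 µM; % is set by controls: 0 for no effect and ±100 for the full control effect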). In short, it runs like this: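 HEK293 cells co-expressing hNpr1 and the GloSensor pGS-40F cGMP luciferase sensor were preloaded with 2% GloSensor reagent for 2 h. Compounds were added for 30 min at room temperature, then cells were stimulated with 0.1 nM hNppA for 20 min before luminescence readout.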

Assay [6] addresses Atrial natriuretic peptide receptor 2 (Homo sapiens) (UniProt P20594). The assay is described as follows: Natriuretic polypeptide receptor (hNpr2) antagonism - Pilot subtype selectivity assay (AID 1347050; calls by dose curve; note: potency is the fitted concentration of half-maximal effect). In short, it runs like this:
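cGMP-sensor HEK293/hNpr2 cells; 2% GloSensor reagent 2 h RT; compounds 30 min; baseline luminescence read; 1 nM hNppC agonist 20 min RT; final luminescence read by CCD camera. Antagonism = reduced post-agonist signal.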

Assay [7] can be described thus: NS1 protein of Zika virus - qHTS assay to identify small molecule inhibitors in human HEK 293 cells (AID 1347053).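 Note: series mostly up to about 46 µM; plate controls were infected untreated cells for no effect and uninfected cells for full effect; nearly all actives have a fitted effect of over 55% in size.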 In short, it runs like this: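 HEK 293; 20 h pre-culture, 37 C/5% CO2; cpd 1 h pre-infection; ZIKV MR766, MOI = 0.5, 24 h, 37 C; TR-FRET NS1 readout (two anti-NS1 Abs); norm. to no-virus vs infected.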
Assay [8] has as its target T1, Tyrosine-protein phosphatase non-receptor type substrate 1 (Homo sapiens) + Leukocyte surface antigen CD47 (Homo sapiens) (UniProt P78324+Q08722). The assay can be described thus: CD47-SIRPalpha protein protein interaction - LANCE assay qHTS validation (AID 1347057; active = well fitted curve in the direction sought with a large enough effect in the signal ratio, with a control signal flat, not every such curve was filed as active; the % refers to the signal ratio; note: series mostly up to about 38 µM; 0% is about no effect). In short, it runs like this:
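First, His-tagged CD47 and Eu-labelled anti-His antibody met the compound for 30 min; next, site-specifically biotinylated SIRPalpha was added for 30 min; finally streptavidin-APC was added before reading the TR-FRET ratio.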
(Time-resolved FRET reads energy transfer from a long-lived donor to a nearby acceptor.)

Assay [9] deals with T1, Tyrosine-protein phosphatase non-receptor type substrate 1 (Homo sapiens) + Leukocyte surface antigen CD47 (Homo sapiens). The assay can be described thus: CD47-SIRPalpha protein protein interaction - HTRF assay qHTS validation (AID 1347058; active = well fitted curve in the direction sought with a large enough effect in the signal ratio, not every such curve was filed as active; the % refers to the signal ratio; note: series mostly up to about 38 µM; 0% is about no effect). In short, it runs like this: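 TR-FRET read (Ch1/Ch2 ratio) of soluble extracellular CD47 and Avi-biotinylated SIRPalpha domains in PBS pH 7.4 with 0.05% IGEPAL; 7-point compound titration. Sequential 30 min room-temperature steps; non-biotinylated SIRPalpha as control inhibitor.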

For assay [10] the target is unchanged. The assay can be described thus: CD47-SIRPalpha protein protein interaction - Alpha assay qHTS validation (AID 1347059).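 Note: bead proximity luminescence from CD47 binding SIRPalpha after compound preincubation with SIRPalpha; % is set by controls: 0 for no effect and ±100 for the full control effect.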 In short, it runs like this:
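Soluble extracellular domains: Avi-tag biotinylated SIRPalpha (25 nM) preincubated 30 min RT with compound, then 6His-CD47 (12.5 nM) 30 min; Ni-NTA acceptor and streptavidin donor beads (10 ug/mL) 30 min, AlphaScreen read. PBS pH 7.4, 0.05% IGEPAL.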

The target in assay [11] is Parathyroid hormone/parathyroid hormone-related peptide receptor (Homo sapiens) (UniProt Q03431). The assay can be described thus: qHTS for PTHR1 Agonists: Optimization Screen against the NCGC LOPAC library (AID 1347079).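 Note: GloSensor cAMP luminescence in HEK-293 GP2 cells expressing human PTHR1 with IBMX; 0% is about no effect.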 In short, it runs like this:
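Agonist readout: GloSensor cAMP luminescence, read after 15 min at room temperature. HEK-293-derived GP2 line carries PTHR1; compounds tested as a titration for 1 hr at 37C in presence of IBMX. M-PTH (1-15) served as control.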

Assay [12] can be described thus: qHTS of pediatric cancer cell lines to identify multiple opportunities for drug repurposing: Primary screen for TC32 cells (AID 1347089). Note: % is set by controls: 0 for no effect and ±100 for the full control effect; nearly all actives have a fitted effect of over 60% in size. A digest of the protocol:
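Measured quantity: luminescence from CellTiter-Glo, reflecting metabolically active TC32 cells following 48 h of compound. Curves came straight from multi-point titrations, with 8 or 11 points in primary and 11 in confirmatory screening.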

Assay [13] can be described thus: qHTS of pediatric cancer cell lines to identify multiple opportunities for drug repurposing: Primary screen for DAOY cells (AID 1347090).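 Note: series mostly up to about 46 µM; plate controls were DMSO for no effect and bortezomib for full effect; nearly all actives have a fitted effect of over 55% in size.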 In short, it runs like this:
(§1)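 Eight- or eleven-point concentration series, 48 h treatment at 37 degrees C in growth media; readout CellTiter-Glo luminescence. Potency and efficacy were taken from the concentration-response curves.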

The nature of assay [14]: qHTS of pediatric cancer cell lines to identify multiple opportunities for drug repurposing: Primary screen for SJ-GBM2 cells (AID 1347091).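 Note: plate controls were DMSO neutral control for no effect and bortezomib for full effect.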 A digest of the protocol: as §1
Assay [15] can be described thus: qHTS of pediatric cancer cell lines to identify multiple opportunities for drug repurposing: Primary screen for A673 cells (AID 1347092). Note: % is set by controls: 0 for no effect and ±100 for the full control effect; nearly all actives have a fitted effect of over 45% in size. A digest of the protocol:
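Cells are plated, rested 5 h, dosed by pintool, incubated 48 h, then lysed with CellTiter-Glo and read by luminescence. DMSO is the neutral control; bortezomib at 2.3 uM final is the positive control.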

Assay [16] can be described thus: Natriuretic polypeptide receptor (hNpr1) antagonism - Pilot counterscreen GloSensor control cell line (AID 1347045; calls by dose curve; note: series mostly up to about 38 µM; % is set by controls: 0 for no effect and ±100 for the full control effect). A digest of the protocol:
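Luminescence was read before and 20 min after adding 50 uM SNP, which stimulates soluble guanylyl cyclase. The HEK293 cells expressing the GloSensor cGMP sensor had been preloaded with 2% reagent for 2 h and treated with compound.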
On the technique in general: A counterscreen serves to expose hits that act by an unwanted route or on another target.

Sequence of Parathyroid hormone/parathyroid hormone-related peptide receptor (Homo sapiens) (Q03431 whole entry, looked up): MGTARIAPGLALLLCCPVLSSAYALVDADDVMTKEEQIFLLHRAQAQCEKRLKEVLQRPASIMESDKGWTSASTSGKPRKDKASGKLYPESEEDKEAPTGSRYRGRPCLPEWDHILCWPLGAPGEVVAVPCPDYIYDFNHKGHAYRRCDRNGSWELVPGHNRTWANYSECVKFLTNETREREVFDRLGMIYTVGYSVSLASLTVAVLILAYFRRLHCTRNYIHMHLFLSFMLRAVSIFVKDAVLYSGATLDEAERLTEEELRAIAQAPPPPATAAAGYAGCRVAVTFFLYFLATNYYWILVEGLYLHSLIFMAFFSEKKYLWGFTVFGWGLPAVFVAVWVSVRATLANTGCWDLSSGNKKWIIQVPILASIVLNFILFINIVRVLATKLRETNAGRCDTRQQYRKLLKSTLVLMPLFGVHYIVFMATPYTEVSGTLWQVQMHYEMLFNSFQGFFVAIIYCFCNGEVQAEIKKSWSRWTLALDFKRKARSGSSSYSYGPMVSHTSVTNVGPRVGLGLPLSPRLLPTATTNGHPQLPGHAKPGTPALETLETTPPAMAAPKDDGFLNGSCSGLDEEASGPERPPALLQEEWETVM
Sequence of Atrial natriuretic peptide receptor 1 (Homo sapiens) (P16066 whole entry, looked up): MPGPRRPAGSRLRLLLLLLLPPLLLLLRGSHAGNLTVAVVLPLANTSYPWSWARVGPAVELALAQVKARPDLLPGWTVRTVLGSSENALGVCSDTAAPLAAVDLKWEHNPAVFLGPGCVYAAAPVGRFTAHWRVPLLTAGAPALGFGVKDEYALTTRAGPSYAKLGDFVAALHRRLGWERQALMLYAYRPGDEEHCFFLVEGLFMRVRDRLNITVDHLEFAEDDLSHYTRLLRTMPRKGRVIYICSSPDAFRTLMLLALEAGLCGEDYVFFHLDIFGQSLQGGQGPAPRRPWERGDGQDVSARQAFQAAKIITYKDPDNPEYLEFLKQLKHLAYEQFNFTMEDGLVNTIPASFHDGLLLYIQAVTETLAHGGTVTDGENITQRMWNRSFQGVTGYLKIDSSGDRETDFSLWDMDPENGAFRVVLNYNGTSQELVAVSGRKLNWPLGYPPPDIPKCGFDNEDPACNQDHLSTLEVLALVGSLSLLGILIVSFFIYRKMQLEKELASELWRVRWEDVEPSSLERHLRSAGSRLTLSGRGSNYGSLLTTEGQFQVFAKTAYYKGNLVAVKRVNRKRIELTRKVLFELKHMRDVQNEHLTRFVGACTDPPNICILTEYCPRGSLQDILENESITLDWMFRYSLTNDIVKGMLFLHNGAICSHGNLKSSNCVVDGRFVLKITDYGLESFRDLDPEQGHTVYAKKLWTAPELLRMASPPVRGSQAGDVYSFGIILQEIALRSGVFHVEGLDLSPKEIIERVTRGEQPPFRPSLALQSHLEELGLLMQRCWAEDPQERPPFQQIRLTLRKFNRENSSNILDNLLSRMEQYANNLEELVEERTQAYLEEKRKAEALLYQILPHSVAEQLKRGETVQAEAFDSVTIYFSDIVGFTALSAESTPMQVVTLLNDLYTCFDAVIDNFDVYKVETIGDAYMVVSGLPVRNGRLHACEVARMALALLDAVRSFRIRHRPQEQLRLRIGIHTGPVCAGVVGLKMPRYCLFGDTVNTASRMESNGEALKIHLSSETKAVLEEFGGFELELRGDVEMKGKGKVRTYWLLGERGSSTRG
Sequence of Atrial natriuretic peptide receptor 2 (Homo sapiens) (P20594 whole entry, looked up): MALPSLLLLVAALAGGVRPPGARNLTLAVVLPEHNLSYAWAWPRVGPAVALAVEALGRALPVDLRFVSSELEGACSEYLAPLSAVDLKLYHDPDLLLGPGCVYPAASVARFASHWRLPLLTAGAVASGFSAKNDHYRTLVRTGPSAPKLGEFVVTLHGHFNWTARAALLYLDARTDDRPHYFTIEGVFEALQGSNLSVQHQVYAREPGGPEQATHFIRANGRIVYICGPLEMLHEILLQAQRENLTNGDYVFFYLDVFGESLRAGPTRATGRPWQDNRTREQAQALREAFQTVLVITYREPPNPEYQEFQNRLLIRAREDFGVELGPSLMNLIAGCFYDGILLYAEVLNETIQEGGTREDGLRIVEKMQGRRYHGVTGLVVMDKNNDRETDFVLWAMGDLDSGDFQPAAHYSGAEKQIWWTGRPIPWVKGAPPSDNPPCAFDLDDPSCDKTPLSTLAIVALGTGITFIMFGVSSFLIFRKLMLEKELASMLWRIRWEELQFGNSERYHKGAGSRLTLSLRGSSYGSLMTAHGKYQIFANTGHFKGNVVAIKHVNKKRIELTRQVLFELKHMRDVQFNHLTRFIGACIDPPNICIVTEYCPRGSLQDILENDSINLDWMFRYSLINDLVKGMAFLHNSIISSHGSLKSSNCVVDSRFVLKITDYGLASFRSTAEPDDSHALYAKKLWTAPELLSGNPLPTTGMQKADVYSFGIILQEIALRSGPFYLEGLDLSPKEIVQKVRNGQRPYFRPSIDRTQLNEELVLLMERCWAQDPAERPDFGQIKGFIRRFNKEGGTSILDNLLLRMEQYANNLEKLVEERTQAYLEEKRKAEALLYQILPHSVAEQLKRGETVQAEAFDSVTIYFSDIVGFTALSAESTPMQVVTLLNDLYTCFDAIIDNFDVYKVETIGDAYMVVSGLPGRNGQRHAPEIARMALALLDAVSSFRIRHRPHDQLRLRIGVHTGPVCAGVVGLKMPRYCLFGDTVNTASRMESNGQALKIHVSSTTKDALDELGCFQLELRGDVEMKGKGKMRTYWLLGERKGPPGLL
T1 sequence (P78324 whole entry, looked up): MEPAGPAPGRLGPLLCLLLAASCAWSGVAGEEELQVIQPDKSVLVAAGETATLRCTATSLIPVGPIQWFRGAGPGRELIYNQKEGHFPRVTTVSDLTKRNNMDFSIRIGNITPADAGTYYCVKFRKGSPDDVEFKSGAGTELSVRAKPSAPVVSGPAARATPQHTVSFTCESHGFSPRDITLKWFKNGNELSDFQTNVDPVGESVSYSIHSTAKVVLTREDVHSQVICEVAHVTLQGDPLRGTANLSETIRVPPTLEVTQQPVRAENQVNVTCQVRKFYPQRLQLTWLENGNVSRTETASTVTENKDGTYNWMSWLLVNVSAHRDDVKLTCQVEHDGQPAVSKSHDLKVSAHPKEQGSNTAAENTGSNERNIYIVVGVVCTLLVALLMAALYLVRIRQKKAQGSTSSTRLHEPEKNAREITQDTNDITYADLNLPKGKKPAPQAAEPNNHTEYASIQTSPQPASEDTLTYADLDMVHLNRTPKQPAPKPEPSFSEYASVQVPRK
T1 sequence (Q08722 whole entry, looked up): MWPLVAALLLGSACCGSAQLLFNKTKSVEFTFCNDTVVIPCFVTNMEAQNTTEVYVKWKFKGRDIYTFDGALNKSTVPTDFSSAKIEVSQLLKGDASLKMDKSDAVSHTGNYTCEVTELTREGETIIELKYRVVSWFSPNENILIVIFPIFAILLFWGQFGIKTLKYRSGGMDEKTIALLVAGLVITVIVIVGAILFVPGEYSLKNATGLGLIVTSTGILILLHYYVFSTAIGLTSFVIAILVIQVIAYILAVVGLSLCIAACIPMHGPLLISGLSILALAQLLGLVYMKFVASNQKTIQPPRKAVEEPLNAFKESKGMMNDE

Regarding `NC(Cc1ccc(Cl)cc1)C(=O)O` (stereo unspecified), the compound was classed as inactive in assay [1], in assay [7], in assay [8], in [9] and in assay [11]. The Potency entry in assay [2], in [3], in [4], in [5], in assay [6] and in assay [10] was “inactive” each time. The activity change, negative = cytotoxic in assay [12] is 11.6% [at 0.594 µM]; in assay [13] it was 15.2% [at 0.597 µM]; in assay [14], 16.4% [at 0.597 µM]; in assay [15], 16% [at 0.597 µM].

Turning to `CCCN(CCC)C(=O)C(CCC(=O)O)NC(=O)c1ccccc1` (stereo unspecified), the compound was classed as inactive in assay [1], in [7], in assay [8], in [9] and in assay [11]. Besides, the Potency entry in assay [2], in assay [3], in assay [4], in [5], in assay [6] and in assay [10] was “inactive” each time. Also, the Potency entry in assay [12], in [14] and in assay [15] was “inactive” throughout.

As to `CC(C)(Oc1ccc(CCNC(=O)c2ccc(Cl)cc2)cc1)C(=O)O`, the outcome in assay [1], in assay [7], in [8], in assay [9] and in assay [11] was inactive. For the same compound, the Potency entry in assay [2], in assay [3], in assay [4], in assay [16], in assay [5] and in assay [6] was “inactive” each time. Besides, the Potency result in assay [10], in assay [12], in assay [14] and in assay [15] was “inactive” each time.

For `CCO/C([O-])=N/c1c[n+](N2CCOCC2)no1`, the result in assay [1], in assay [7], in assay [8] and in assay [11] was inactive. The Potency entry in assay [2], in [3], in assay [4], in assay [16], in assay [5] and in [6] was “inactive” throughout. The Potency result in assay [12], in assay [13], in assay [14] and in assay [15] was “inactive” each time.

For the compound `CC(=O)[C@@]1(O)CC[C@H]2[C@@H]3CCC4=CC(=O)CC[C@]4(C)[C@H]3CC[C@@]21C`, the compound was classed as inactive in [1], in assay [7], in assay [8], in assay [9] and in [11]. Also, the Potency entry in assay [2], in assay [3], in [4], in [5], in [6] and in assay [10] was “inactive” in each case. Also, the Potency entry in assay [12], in [13], in assay [14] and in [15] was “inactive” in each case.

On to `Cc1ccc(Cl)c(Nc2ccccc2C(=O)O)c1Cl`, for which the call in assay [1], in assay [7], in [8] and in assay [11] was inactive. Besides, the Potency entry in [2], in [3], in assay [4], in [16], in assay [5] and in assay [6] was “inactive” throughout. In addition, the Potency entry in [10], in [12] and in assay [15] was “inactive” throughout.

Regarding `CCCC(C(=O)OCCN(CC)CC)(c1ccccc1)c1ccccc1`, the result in assay [1], in assay [7], in assay [8], in [9] and in assay [11] was inactive. The Potency entry in [2], in assay [3], in assay [16], in [5], in [10] and in assay [12] was “inactive” throughout. For the same compound, the Potency is 13 µM (active) in assay [4] and 10.4 µM (active) in assay [6].

As for `CC(=O)OC(C)C[N+](C)(C)C` (stereo unspecified), the result in assay [1], in [7], in assay [8], in assay [9] and in assay [11] was inactive. The Potency result in [2], in [3], in assay [4], in [16], in [5] and in assay [6] was “inactive” in each case. For the same compound, the Potency entry in assay [10], in assay [14] and in assay [15] was “inactive” in each case.

Turning to `CCN(CC)CCCN(c1ccccc1)C1Cc2ccccc2C1`, the outcome in assay [1], in assay [7], in assay [8], in assay [9] and in assay [11] was inactive. The values for the Potency in assay [2], in assay [3] and in assay [4] were 31.6 µM (active), 23.1 µM (active) and 10.3 µM (active), respectively. Besides, the Potency result in [16], in assay [5], in assay [10], in assay [12] and in [13] was “inactive” in each case.

These data come from PubChem BioAssay (NCATS).
